# PAFAH1B3 FP inh: PAFAH1B3 enzyme inhibitors, primary screen, biochemical, fluorescence polarization, human. Platelet-activating factor acetylhydrolase IB subunit alpha1 (Homo sapiens), Q15102. inhibition, % at 3.39 µM. 340,000 compounds, 0.28% hits. recombinant PAFAH1B3, FP-rhodamine probe. AID 492972, 2010;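 active = inhibition above the screen-wide average of all tested compounds plus 3 SD, cut at about 25% in these data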;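 also: 0% = enzyme with DMSO only and 100% = wells lacking PAFAH1B3 protein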
# pPAFAH inh: pPAFAH enzyme inhibitors, primary screen, biochemical, fluorescence polarization, human; recombinant pPAFAH, FP-rhodamine probe fluorescence polarization; Platelet-activating factor acetylhydrolase (Homo sapiens), Q13093; inhibition, % at 3.39 µM; AID 463082, 2010; 330,000 compounds, 1.5% hits;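 active = inhibition above the mean inhibition across the screen plus 3 SD, cut at about 25% in these data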;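 also: inhibitors block binding of the rhodamine activity-based probe so polarization drops; 0% = enzyme with DMSO and 100% = wells lacking pPAFAH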
# PP5 primary: PP5 phosphatase inhibitors, primary screen, biochemical, fluorescence; inhibition, % at 6.7 µM; 320,000 compounds, 0.18% hits; Serine/threonine-protein phosphatase 5 (Homo sapiens), P53041; purified PP5c, OMFP substrate fluorescence;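 active = inhibition above the campaign's mean inhibition across all tested compounds plus 3 SD, cut at about 9.5% in these data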;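 also: 0% = DMSO only and 100% = 100 µM cantharidin control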
# PAFAH2 FP inh: PAFAH2 enzyme inhibitors, primary screen, biochemical, fluorescence polarization, human | Platelet-activating factor acetylhydrolase 2, cytoplasmic (Homo sapiens), Q99487 | recombinant PAFAH2, FP-rhodamine activity probe | inhibition, % at 3.39 µM | 340,000 compounds, 0.99% hits | AID 492956, 2010;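 active = inhibition above the mean over all tested compounds plus 3 SD, cut at about 30% in these data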;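 also: inhibitors block probe labeling of enzyme so polarization drops; 0% = enzyme with DMSO and 100% = wells lacking PAFAH2 protein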
# PP1 inh: PP1-alpha phosphatase inhibitors, primary screen, counter-screen for PP5 inhibitor project, biochemical, fluorescence, OMFP substrate, single point | purified PP1alpha | inhibition, % at 6.7 µM | 320,000 compounds, 0.9% hits | Serine/threonine-protein phosphatase PP1-alpha catalytic subunit (Homo sapiens), P62136;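 active = inhibition above the mean inhibition of all tested compounds plus 3 SD, computed separately for each screening campaign, cut at about 15% in these data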
# Target sequence (P62136 whole entry, looked up): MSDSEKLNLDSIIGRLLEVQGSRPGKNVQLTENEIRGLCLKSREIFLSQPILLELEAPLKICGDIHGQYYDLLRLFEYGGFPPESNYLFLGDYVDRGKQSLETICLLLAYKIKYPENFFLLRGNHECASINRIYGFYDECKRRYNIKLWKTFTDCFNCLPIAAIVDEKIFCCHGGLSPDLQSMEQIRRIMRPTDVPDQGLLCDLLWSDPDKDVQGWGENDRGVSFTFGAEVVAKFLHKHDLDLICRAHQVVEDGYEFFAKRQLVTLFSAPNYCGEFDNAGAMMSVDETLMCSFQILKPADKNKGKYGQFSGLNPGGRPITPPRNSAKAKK
# PAFAH1B2 inh: PAFAH1B2 enzyme inhibitors, primary screen, biochemical, fluorescence polarization, human | recombinant PAFAH1B2, FP-rhodamine activity probe | inhibition, % at 3.39 µM | 340,000 compounds, 1.2% hits | AID 492953, 2010;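 active = inhibition above the mean of all tested compounds plus 3 SD, cut at about 24% in these data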;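 also: 0% = enzyme with DMSO and 100% = wells lacking PAFAH1B2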
# Target sequence (P68402 whole entry, looked up): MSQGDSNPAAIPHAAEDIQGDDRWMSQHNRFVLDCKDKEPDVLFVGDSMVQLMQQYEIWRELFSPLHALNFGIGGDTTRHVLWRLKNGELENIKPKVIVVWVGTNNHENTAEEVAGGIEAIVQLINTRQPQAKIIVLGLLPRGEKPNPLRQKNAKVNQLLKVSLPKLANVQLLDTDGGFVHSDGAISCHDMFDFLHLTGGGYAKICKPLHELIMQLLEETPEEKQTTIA
# PP5 conf: PP5 phosphatase inhibitors, confirmation, biochemical, fluorescence, human; inhibition, % at 6.7 µM; 460 compounds, 22% hits; shares compounds with PP5 primary; AID 2331, 2010; Purified PP5, fluorogenic phosphatase substrate; in the data active = inhibition above about 9.5%
# PP1 counter 3x: PP1 phosphatase inhibitors, counter-screen for PP5 inhibitor project, biochemical, fluorescence, triplicate. AID 2355, 2010. inhibition, % at 6.7 µM. 460 compounds, 4% hits. PP1 enzyme, fluorescent phosphatase substrate. shares compounds with PP5 primary; in the data active = inhibition above about 16%
# Numbers without * were called inactive; . = not tested or not shown. The list is not random: actives were taken first. Their share in the collection is about 3.4%.
SMILES,PAFAH1B3 FP inh,pPAFAH inh,PP5 primary,PAFAH2 FP inh,PP1 inh,PAFAH1B2 inh,others
Oc1ccccc1/C=N/Nc1cc(N2CCCC2)nc(N2CCCC2)n1,15.3,0.7,13.7*,-5.5,7.8,0.3,PP5 conf=44.1*;PP1 counter 3x=6.3
COc1ccc(OC)c2sc(N(CCN(C)C)C(=O)c3cc(Cl)sc3Cl)nc12,2.7,-1.3,10.5*,-8.2,-0.1,8.4,PP5 conf=-0.5;PP1 counter 3x=-0.1
CCOC(=O)c1ccc(N2C(=O)c3n[nH]c(-c4ccco4)c3C2c2cccc([N+](=O)[O-])c2)cc1 (configuration not stated),-22.1,0.4,1.1,-18.9,11.4,-6.8,
CCN1C(=O)[C@@H]2Cc3c([nH]c4ccccc34)C(c3ccc(OC)cc3)N2C1=S (some centres not stated),9.6,0.7,5.0,0.4,5.1,0.5,
CC(CN1C(C)CCCC1C)OC(=O)c1ccc(Cl)cc1Cl (configuration not stated),3.1,8.0,-0.1,1.5,-3.0,-1.4,
O=[N+]([O-])c1cc(/C=N/O)ccc1Sc1ccccc1,2.9,12.2,10.0*,8.7,1.9,3.0,PP5 conf=1.6;PP1 counter 3x=1.6
Nc1ccccc1SCCS(=O)(=O)c1ccc(Cl)cc1,6.3,1.9,-1.7,8.1,-3.6,28.0*,
CCC(C(=O)OC(C)C)c1ccc2ccccc2c1 (configuration not stated),0.9,0.4,-0.2,4.4,-1.8,2.4,
O=C(Nc1ccccc1C(=O)N1CCOCC1)C1CC(=O)N(C2CCCC2)C1 (configuration not stated),3.8,1.6,13.5*,-10.6,1.0,0.4,PP5 conf=-2.9;PP1 counter 3x=-3.7
CCOC(=O)CN1CCc2c(C)nc3c(-c4ccc(OC)c(OC)c4)cnn3c21,12.8,9.8,11.9*,0.7,3.3,2.1,PP5 conf=-0.7;PP1 counter 3x=-0.6
Cc1ccc(NC(=O)c2ccccc2F)cc1S(=O)(=O)N1CCCCCC1,-0.8,-2.2,10.8*,6.1,-3.1,-0.2,PP5 conf=0.1;PP1 counter 3x=-0.8
CC1CCCC(NC(=O)COC(=O)c2cc(S(=O)(=O)N3CCOCC3)ccc2F)C1C (configuration not stated),-5.1,0.9,-1.9,3.0,-3.8,-1.7,
Cc1ccc(N2C(=O)C(F)(F)C2c2ccccc2)cc1 (configuration not stated),-1.4,-2.2,0.0,7.4,-2.4,9.4,
Cc1cc(C)c(S(=O)(=O)/N=C2/C=C(Sc3ncn[nH]3)C(=O)c3ccccc32)cc1C,48.6*,10.1,11.4*,47.4*,-0.1,71.8*,PP5 conf=32.4*;PP1 counter 3x=11.8
O=C(CCC(=O)c1cccs1)NCc1cccc(Cl)c1,15.2,1.7,-2.6,9.7,-4.3,8.8,
CCCCNS(=O)(=O)c1ccc(NC(=O)C(Sc2ccccc2)c2ccccc2)cc1 (configuration not stated),-57.5,-45.0,10.3*,-74.1,8.2,-36.7,PP5 conf=3.7;PP1 counter 3x=3.0
CCOC(=O)Cn1c(=NC(=O)CSC(C)=O)sc2ccccc21,-7.3,2.2,-2.0,8.7,-0.3,1.6,
CCCSc1nsc(NC(=O)Nc2ccc(F)cc2F)n1,-0.9,-3.3,10.1*,-4.2,6.7,-2.1,PP5 conf=-1.6;PP1 counter 3x=0.8
COc1ccc(CCC(=O)Nc2nnc(C(C)(C)C)s2)cc1,-0.1,3.8,12.6*,-1.3,-0.4,-13.1,PP5 conf=-0.2;PP1 counter 3x=-1.2
CN1CCC(NC(=O)Nc2ccc(Br)cc2)CC1,3.1,3.1,12.9*,-7.6,-3.5,3.2,PP5 conf=-4.1;PP1 counter 3x=-4.6
Cc1cccc(N(C)S(=O)(=O)c2c[nH]c3ccc([N+](=O)[O-])cc23)c1,1.9,7.2,8.9,-3.6,0.1,1.0,
O=[N+]([O-])c1ccc(O)c(C=NNc2ccc(S(=O)(=O)O)cc2)c1,9.4,.,.,5.6,.,6.0,
O=C1C(Cl)=C(N2CCN(c3ccccc3[N+](=O)[O-])CC2)C(=O)c2ccccc21,48.6*,16.2,13.6*,40.0*,9.5,28.3*,PP5 conf=24.4*;PP1 counter 3x=4.9
CCCOC(=O)c1ccc(Oc2c(-c3ccc(O)cc3O)n[nH]c2C)cc1,8.9,19.5,16.1*,-10.1,1.5,-6.8,PP5 conf=3.5;PP1 counter 3x=6.4
CCOc1ccc(/C=C/c2nc(C#N)c(NCCCN(C)C)o2)cc1,8.8,0.9,0.8,6.5,-2.4,8.6,
SMILES,PAFAH1B3 FP inh,pPAFAH inh,PP5 primary,PAFAH2 FP inh,PP1 inh,PAFAH1B2 inh,others
CC(=O)N=Nc1[nH]c(N)c2ccccc12,3.0,2.0,2.7,4.1,-2.6,-1.5,
COc1ccccc1C(=O)NC(=O)COC(=O)c1nc(Cl)ccc1Cl,-4.5,-0.7,0.3,1.4,2.7,0.2,
CC(C)C[C@H]1CN=C(Nc2ccccc2)N1CCCCc1ccccc1,7.2,1.4,45.6*,0.7,4.4,1.9,PP5 conf=-4.3;PP1 counter 3x=-6.9
O=C(c1ccc(C(F)(F)F)cc1)c1c[nH]c(C(=O)NCCCn2ccnc2)c1,5.9,0.4,11.9*,-1.4,-2.5,9.1,PP5 conf=-2.1;PP1 counter 3x=-3.2
O=c1c2cc(N3CCOCC3)ccc2[nH]c(=S)n1Cc1ccco1,2.4,18.8,10.4*,9.3,9.1,2.0,PP5 conf=-3.0;PP1 counter 3x=-1.5
COc1ccc(-c2cc(C(=O)Nc3ccc(S(=O)(=O)Nc4onc(C)c4C)cc3)c3ccccc3n2)cc1,-2.6,14.9,2.7,-7.7,11.4,-6.9,
O=C(COc1ccccc1)NC1CCCCCCC1,0.8,2.6,4.3,7.2,-1.9,6.2,
Oc1c(Cl)cccc1C=Nc1cc(C(F)(F)F)ccc1N1CCCC1,13.2,21.2,1.2,1.3,-2.3,1.1,
COc1ccc(C(=O)NNC(=O)CCc2ccccc2OC)cc1,10.6,-0.2,16.0*,0.0,-4.0,3.6,PP5 conf=-3.8;PP1 counter 3x=-3.4
Cc1cc(C(=O)COC(=O)CCc2nc3ccccc3c(=O)[nH]2)c(C)n1CC1CCCO1 (configuration not stated),.,-6.1,0.0,.,-2.1,.,
O=C(NNc1c(Cl)cccc1Cl)c1ccno1,-3.6,-0.9,1.1,1.0,1.8,10.9,
O=C(NCCN1CCCC1)C1CCC(=O)N(CCCN2CCOCC2)C1 (configuration not stated),-4.4,3.4,2.2,2.3,-1.8,1.3,
Cc1ccc(C)c(C(=O)OCC(=O)Nc2cccc(S(=O)(=O)N3CCCCC3)c2)c1,-26.1,-20.3,5.7,-33.9,3.5,-20.1,
COc1ccc2nc(C(F)(F)C(F)(F)F)c(C#N)c(N)c2c1,5.9,-3.7,9.8*,-1.7,5.8,4.7,PP5 conf=9.0;PP1 counter 3x=6.9
CN(C(=O)c1cccc(NC(=O)Cc2ccc(NC(=O)C3CCN(C(=O)C4CCCC4)CC3)cc2)c1)C1CCCC1,-2.0,.,.,14.5,.,2.7,
COC(=O)CCC(=O)OC1(C)C(=O)C=C2C=C(C3CC3)N(C3CC3)C=C2C1=O (configuration not stated),14.6,2.7,14.7*,-4.7,-0.9,-1.6,PP5 conf=43.0*;PP1 counter 3x=18.4*
NS(=O)(=O)c1ccc(Nc2nc3ccccc3nc2NS(=O)(=O)c2cccc([N+](=O)[O-])c2)cc1,16.8,30.7*,10.9*,4.3,7.2,13.1,PP5 conf=6.5;PP1 counter 3x=13.5
